{"source": "paper PMC7862700", "about": "“An all-to-all approach to the identification of sequence-specific readers for epigenetic DNA modifications on cytosine”", "test_in_all_cases": "DAPPL (digital affinity profiling via proximity ligation, sequencing); 10 mM Tris-HCl pH 7.5, 50 mM NaCl, 1 mM DTT, 4% glycerol, room temperature, 30 min; GST-TFs on glutathione beads, 16-mer random dsDNA library, 0.1% formaldehyde crosslink after washing; high values mean tight binding", "conditions_in_all_cases": "protein: recombinant; tags: N-terminal GST; dsDNA, one strand shown", "key": {"FLI1": {"molecular_target": "T1, FLI1 (Homo sapiens, UniProt Q01543 1-452)", "T1 sequence": "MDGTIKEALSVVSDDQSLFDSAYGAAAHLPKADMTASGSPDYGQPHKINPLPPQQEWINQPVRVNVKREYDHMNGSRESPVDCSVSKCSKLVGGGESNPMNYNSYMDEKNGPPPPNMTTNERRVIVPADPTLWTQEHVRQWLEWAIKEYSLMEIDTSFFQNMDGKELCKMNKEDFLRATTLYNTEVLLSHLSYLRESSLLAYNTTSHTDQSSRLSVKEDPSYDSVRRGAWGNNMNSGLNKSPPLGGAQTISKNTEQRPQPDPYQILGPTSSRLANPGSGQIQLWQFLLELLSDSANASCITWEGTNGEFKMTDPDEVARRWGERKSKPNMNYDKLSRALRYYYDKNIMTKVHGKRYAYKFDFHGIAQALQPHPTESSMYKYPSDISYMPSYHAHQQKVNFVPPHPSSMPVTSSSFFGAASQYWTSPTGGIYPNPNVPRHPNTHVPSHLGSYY", "summary_of_the_method": "(§1)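 Binding signal is defined as a hexamer's read frequency for one factor over its frequency for the tag-only sample. To obtain reads, GST-fused human transcription factors were expressed in yeast, captured on glutathione beads, barcoded with DNA and pooled with that sample. Pools met 200 nmole of a 16-mer random double-stranded DNA library in Tris/NaCl/DTT/glycerol buffer for 30 min at room temperature before washing, 0.1% formaldehyde crosslinking, proximity ligation (BsaI/T4 ligase, 1 h, 37 °C), PCR and Illumina NextSeq500 sequencing.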"}, "ERG": {"molecular_target": "T2, ERG (Homo sapiens, UniProt P11308 1-479)", "T2 sequence": "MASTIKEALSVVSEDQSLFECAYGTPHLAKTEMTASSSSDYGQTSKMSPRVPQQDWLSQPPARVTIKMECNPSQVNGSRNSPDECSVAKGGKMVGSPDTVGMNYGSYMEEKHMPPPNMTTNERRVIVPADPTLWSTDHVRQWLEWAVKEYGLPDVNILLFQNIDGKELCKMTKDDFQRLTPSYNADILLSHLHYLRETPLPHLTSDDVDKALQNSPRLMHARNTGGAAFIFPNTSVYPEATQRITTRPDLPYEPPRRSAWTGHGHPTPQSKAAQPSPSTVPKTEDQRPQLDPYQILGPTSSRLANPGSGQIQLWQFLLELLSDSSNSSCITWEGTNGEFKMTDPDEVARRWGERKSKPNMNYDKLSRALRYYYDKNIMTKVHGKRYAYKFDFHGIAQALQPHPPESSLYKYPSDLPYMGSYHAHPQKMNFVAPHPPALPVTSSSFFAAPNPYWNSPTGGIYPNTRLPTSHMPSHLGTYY", "summary_of_the_method": "as §1"}, "EHF": {"molecular_target": "T3, EHF (Homo sapiens, UniProt Q9NZC4 1-300)", "T3 sequence": "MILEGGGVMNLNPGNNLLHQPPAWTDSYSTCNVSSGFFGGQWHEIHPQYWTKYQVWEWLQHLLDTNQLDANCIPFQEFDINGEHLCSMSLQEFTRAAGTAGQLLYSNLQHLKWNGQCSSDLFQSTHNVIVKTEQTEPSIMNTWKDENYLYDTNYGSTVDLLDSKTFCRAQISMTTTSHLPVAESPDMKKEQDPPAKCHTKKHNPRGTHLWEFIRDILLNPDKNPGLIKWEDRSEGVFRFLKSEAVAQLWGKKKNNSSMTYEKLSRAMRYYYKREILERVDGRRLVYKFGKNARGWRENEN", "summary_of_the_method": "as §1"}, "SPI1": {"molecular_target": "SPI1 (Homo sapiens, UniProt P17947 1-270)", "summary_of_the_method": "as §1"}, "SPIB": {"molecular_target": "SPIB (Homo sapiens, UniProt Q01892 1-262)", "sequence (Q01892 whole entry)": "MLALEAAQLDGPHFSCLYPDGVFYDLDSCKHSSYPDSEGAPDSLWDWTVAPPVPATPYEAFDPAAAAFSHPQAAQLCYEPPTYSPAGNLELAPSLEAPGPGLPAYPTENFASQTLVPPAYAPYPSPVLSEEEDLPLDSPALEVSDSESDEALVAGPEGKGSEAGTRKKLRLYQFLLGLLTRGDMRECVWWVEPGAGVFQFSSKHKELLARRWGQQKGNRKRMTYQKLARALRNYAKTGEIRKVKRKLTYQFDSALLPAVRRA", "summary_of_the_method": "as §1"}, "ELK3": {"molecular_target": "T4, ELK3 (Homo sapiens, UniProt P41970 1-407)", "T4 sequence": "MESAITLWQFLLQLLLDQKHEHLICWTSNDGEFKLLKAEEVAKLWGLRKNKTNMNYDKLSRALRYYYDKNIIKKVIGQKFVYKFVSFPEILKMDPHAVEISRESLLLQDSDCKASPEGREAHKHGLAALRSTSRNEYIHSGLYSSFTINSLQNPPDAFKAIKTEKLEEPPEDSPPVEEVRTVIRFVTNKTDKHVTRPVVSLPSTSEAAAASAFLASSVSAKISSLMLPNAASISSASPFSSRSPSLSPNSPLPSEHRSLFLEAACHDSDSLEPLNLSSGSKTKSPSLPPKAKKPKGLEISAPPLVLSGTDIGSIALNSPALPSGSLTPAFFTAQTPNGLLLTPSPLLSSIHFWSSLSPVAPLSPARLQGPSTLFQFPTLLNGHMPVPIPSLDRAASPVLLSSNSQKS", "summary_of_the_method": "as §1"}, "ETV5": {"molecular_target": "ETV5 (Homo sapiens, UniProt P41161 1-510)", "sequence (P41161 whole entry)": "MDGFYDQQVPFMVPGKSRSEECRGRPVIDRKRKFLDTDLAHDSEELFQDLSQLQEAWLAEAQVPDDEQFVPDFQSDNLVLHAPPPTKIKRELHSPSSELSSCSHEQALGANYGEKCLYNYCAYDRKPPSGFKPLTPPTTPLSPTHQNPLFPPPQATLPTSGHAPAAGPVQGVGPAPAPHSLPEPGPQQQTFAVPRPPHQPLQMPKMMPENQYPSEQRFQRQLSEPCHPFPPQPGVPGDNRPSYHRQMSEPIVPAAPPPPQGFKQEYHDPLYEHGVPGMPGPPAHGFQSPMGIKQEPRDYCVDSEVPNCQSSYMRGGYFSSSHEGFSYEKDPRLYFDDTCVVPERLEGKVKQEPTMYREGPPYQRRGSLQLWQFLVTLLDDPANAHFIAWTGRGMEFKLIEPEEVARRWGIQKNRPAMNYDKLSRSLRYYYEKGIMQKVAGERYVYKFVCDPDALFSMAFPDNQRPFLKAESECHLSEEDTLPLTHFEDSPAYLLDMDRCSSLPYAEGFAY", "summary_of_the_method": "as §1"}, "SPIC": {"molecular_target": "T5, SPIC (Homo sapiens, UniProt Q8N5J4 1-248)", "T5 sequence": "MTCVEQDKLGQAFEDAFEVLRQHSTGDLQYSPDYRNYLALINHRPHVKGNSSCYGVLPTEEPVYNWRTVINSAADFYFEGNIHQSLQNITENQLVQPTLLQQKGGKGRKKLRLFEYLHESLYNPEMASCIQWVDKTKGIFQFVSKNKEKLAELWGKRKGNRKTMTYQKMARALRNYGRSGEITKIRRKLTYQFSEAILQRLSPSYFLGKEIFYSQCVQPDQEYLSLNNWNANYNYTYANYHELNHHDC", "summary_of_the_method": "as §1"}, "ERF": {"molecular_target": "T6, ERF (Homo sapiens, UniProt P50548 1-548)", "T6 sequence": "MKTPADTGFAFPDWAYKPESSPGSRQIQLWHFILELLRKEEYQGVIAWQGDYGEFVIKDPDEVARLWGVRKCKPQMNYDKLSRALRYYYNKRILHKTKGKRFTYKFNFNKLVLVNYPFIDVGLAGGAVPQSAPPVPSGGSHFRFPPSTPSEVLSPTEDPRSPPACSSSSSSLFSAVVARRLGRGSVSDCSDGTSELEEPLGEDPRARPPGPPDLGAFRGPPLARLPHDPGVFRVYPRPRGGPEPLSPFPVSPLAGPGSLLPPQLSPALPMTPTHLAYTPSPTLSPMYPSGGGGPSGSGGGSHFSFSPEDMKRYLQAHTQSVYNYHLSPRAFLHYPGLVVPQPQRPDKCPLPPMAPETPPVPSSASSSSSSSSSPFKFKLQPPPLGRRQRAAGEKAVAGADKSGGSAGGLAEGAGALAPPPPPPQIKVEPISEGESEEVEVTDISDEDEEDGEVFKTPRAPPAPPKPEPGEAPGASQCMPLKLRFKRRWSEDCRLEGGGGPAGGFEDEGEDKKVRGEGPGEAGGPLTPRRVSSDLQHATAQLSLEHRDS", "summary_of_the_method": "as §1"}, "ETV3": {"molecular_target": "T7, ETV3 (Homo sapiens, UniProt P41162-2 1-143)", "T7 sequence": "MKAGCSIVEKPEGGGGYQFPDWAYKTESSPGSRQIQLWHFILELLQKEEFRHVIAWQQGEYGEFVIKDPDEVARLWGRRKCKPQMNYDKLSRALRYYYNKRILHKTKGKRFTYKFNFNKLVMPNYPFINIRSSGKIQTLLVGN", "summary_of_the_method": "as §1"}, "ETV6": {"molecular_target": "ETV6 (Homo sapiens, UniProt P41212 1-452)", "sequence (P41212 whole entry)": "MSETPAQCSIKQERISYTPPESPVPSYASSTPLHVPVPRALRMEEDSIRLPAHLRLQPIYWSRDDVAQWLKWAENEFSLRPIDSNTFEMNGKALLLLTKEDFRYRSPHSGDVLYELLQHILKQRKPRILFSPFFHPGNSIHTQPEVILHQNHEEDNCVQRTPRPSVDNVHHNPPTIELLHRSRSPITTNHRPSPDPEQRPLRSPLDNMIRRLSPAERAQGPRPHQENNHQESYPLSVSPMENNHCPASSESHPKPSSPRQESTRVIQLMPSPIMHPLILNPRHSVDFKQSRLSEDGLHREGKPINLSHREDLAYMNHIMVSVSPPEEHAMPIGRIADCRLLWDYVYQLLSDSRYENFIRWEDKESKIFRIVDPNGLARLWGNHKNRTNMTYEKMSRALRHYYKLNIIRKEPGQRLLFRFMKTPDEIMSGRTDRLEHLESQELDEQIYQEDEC", "summary_of_the_method": "as §1"}}}
{"sequence": "AGTAAC", "values": [{"measurement": "binding signal", "setting": "FLI1", "result": "1.02 fold enrichment (6-mer frequency, TF over GST control)"}, {"measurement": "binding signal", "setting": "ERG", "result": "1.02 fold enrichment (6-mer frequency, TF over GST control)"}, {"measurement": "binding signal", "setting": "EHF", "result": "1 fold enrichment (6-mer frequency, TF over GST control)"}, {"measurement": "binding signal", "setting": "SPI1", "result": "1.07 fold enrichment (6-mer frequency, TF over GST control)"}, {"measurement": "binding signal", "setting": "SPIB", "result": "1 fold enrichment (6-mer frequency, TF over GST control)"}, {"measurement": "binding signal", "setting": "ELK3", "result": "1.01 fold enrichment (6-mer frequency, TF over GST control)"}, {"measurement": "binding signal", "setting": "ETV5", "result": "1.03 fold enrichment (6-mer frequency, TF over GST control)"}, {"measurement": "binding signal", "setting": "SPIC", "result": "1.07 fold enrichment (6-mer frequency, TF over GST control)"}, {"measurement": "binding signal", "setting": "ERF", "result": "1.01 fold enrichment (6-mer frequency, TF over GST control)"}, {"measurement": "binding signal", "setting": "ETV3", "result": "1.09 fold enrichment (6-mer frequency, TF over GST control)"}, {"measurement": "binding signal", "setting": "ETV6", "result": "1.09 fold enrichment (6-mer frequency, TF over GST control)"}]}
